Test results published in PubChem BioAssay (NCI).
Compounds without any hit were thinned out: in the full panel of roughly 83,000, 20% have a hit.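 Plates (96-well) were seeded with cells, treated with compound at one concentration, and incubated for 48 hours before percent growth was determined.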 A number with no mark means an inactive call. Active and inactive are the calls of the source. The calls were made as follows: active = growth percent below 10; inactive = the rest.

tested on: HL-60(TB) leukemia; experiment: NCI-60 one-dose screen, 48 h (100 = growth as untreated, 0 = no growth, -100 = all killed); conditions: 10 µM unless noted

| Structure (SMILES) | growth |
| --- | --- |
| Ic1ccc(OCCCCn2ccnc2)cc1 | 3.58% (active) |
| O=C1/C(=C\c2ccc(Cl)cc2)CN(C(=O)c2ccccc2)C/C1=C\c1ccc(Cl)cc1 | 58% |
| COc1ccc(C2C(c3ccccc3)C(=O)N2c2cc(OC)c(OC)c(OC)c2)cc1I (stereo not given) | -31.6% (active) |
| C(#Cc1ccccc1C#Cc1ccccn1)c1ccc(OCCCCCCOc2ccc(C#Cc3ccccc3C#Cc3ccccn3)cc2)cc1 | 14.3% |
| COc1cc(Cl)cc(-c2nn(-c3cccc(NC(=O)Nc4cc(C(F)(F)F)cc(C(F)(F)F)c4)c3)cc2-c2ccncc2)c1 | -20.1% (active) |
| CC1CCCN(CCCCCOc2ccc3oc4ccc(Cl)cc4c(=O)c3c2)C1 (stereo not given) | 48.6% |
| Clc1nc(Nc2ccccc2)nc(Nc2ccccc2)n1 | 65.6% |
| CC1CN(C(C)C)C(=S)N(c2ccccc2)C1=O (stereo not given) | 113% |
| COc1ccc(/C=C2\CCCC3=C2N=C2SC(C)=NN2C3c2ccc(OC)c(OC)c2)cc1OC (stereo not given) | -14.5% (active) |
| CCOC(=O)C/C(=N\Nc1cc(=O)[nH]c2ccc(C)cc12)C(=O)OCC | 92% |
| C[C@@H]1NC(=O)[C@H](Cc2ccccc2)N(Cc2cccnc2)C1=O | 103% |
| COc1cccc(/C(C)=N/NC(=O)CSc2nc3ccccc3c(=O)n2CCc2ccc(S(N)(=O)=O)cc2)c1 | 58.5% |
| CC(=O)C1CCC2C3CC(F)C4=CC(=O)CCC4(C)C3C(O)CC12C (stereo not given) | 94.2% |
| Cc1nc(Cl)c2c(n1)N(C)c1ccc(Cl)cc1C(C)C2 (stereo not given) | 72.2% |
| COc1ccc(-c2cc(-c3nnc(SCC(=O)Nc4ccc(C(C)=O)cc4)o3)c3ccccc3n2)cc1 | 69% |
| O=S(=O)(NCCNc1nccc(-c2c(-c3cccc(O)c3)nc3occn23)n1)c1ccccc1 | 55.3% |
| CCc1c(Nc2ccc(C)cc2)nc(N)[nH]c1=O | 89.6% |
| N/C(=N\N=C\c1cc2ccccc2[nH]1)N/N=C/c1cc2ccccc2[nH]1 | 101% |
| C#Cc1cccc(Nc2ncnc3cc4c(cc23)OCCOCCOCCO4)c1 | 88.1% |
| CCN(CC)CCCCCCCNc1c2ccc(Cl)cc2nc2ccc(OC)cc12 | -46.9% (active) |

| Structure (SMILES) | growth |
| --- | --- |
| Cc1cc(CO)c(O)c(CO)c1 | 80.5% |
| O=C1c2c(c3c4ccccc4n(CCCCCCBr)c3c3[nH]c4ccccc4c23)C(=O)N1O | -41.7% (active) |
| COc1ccccc1NC(=O)c1ccc(/C=C/C(=O)c2nccn2C)cc1 | -9.45% (active) |
| CCOC(=O)C1=CCC(n2cc(C)c(=O)[nH]c2=O)O1 (stereo not given) | 89.8% |
| CC(=O)OCCOc1cc(Cl)c(Cl)cc1Cl | 77.3% |
| CCOC(=O)c1c2c(n3ccc(NC(=O)CCN4CCCC4)cc13)C(=O)c1ncccc1C2=O | -34.2% (active) |
| C[n+]1cccc(CC(=O)NO)c1 | 94.7% |
| O=C(Nc1ccncc1)C(=O)c1cn(S(=O)(=O)c2ccc(F)cc2)c2ccccc12 | 0.498% (active) |
| COc1ccc(Cn2cc(Cn3cc(C=C4C(=O)NC(=O)NC4=O)c4ccccc43)nn2)cc1 | 82.6% |
| Nc1nc(=O)n([C@H]2CC=C(CO)O2)cc1F | 88% |
| COc1cc2nc(C(=O)N3CCCCC3)cc(Nc3ccccc3)c2cc1OC | 96.8% |
| Cc1nc2cc(-n3c(-c4ccc(F)cc4)nc4ccccc4c3=O)ccc2n1Cc1ccccc1 | 57.7% |
| O=C1c2cc(Cl)ccc2Oc2cc([N+](=O)[O-])ccc2N1c1ccc(F)cc1F | 76% |
| O=[N+]([O-])c1c(S(=O)(=O)O)cc2cc(S(=O)(=O)O)ccc2c1[N+](=O)[O-] | 108% |
| CCSC1=CC(=O)c2ccccc2C1=O | 50.9% |
| Cc1cccc(N2C(=O)/C(=C/C(Cl)=C/c3ccc([N+](=O)[O-])cc3)SC2=S)c1C | -13.3% (active) |
| COc1ccc2[nH]c(=O)c(/C=N/Nc3nc(-c4ccccc4)cs3)c(O)c2c1 | 83.9% |
| OC(c1ccccc1)(c1ccccc1)c1ccccc1-c1ccccc1 | 82% |
| CC(=O)Oc1ccccc1C(=O)N=C1[Se]CCCN1C(=O)c1ccccc1OC(C)=O | 12.7% |
| CCN1C(=O)N(CC)C2C1NN=c1s/c(=C\c3cccc(F)c3)c(=O)n12 (stereo not given) | -16.9% (active) |
